According to PubChem BioAssay (Tox21):
Results filed as inconclusive are left out. The source made the active and inactive calls. Calls follow the shape of the dose curve; as a rule, active = well fitted activation curve with a large enough effect in the signal ratio in the repeat runs (not every such curve was filed as active); inconclusive = weak or mixed curves; inactive = flat fitted curve, though single readings scatter; the % refers to the signal ratio.

Assay: qHTS assay to identify small molecule agonists of the hypoxia (HIF-1) signaling pathway (AID 1224846)
Conditions: HRE-bla ME-180 cells, beta-lactamase ratio, 17 h; series mostly up to 76.8 µM
Source text: U.S. Tox21 Program National Center for Advancing Translational Sciences [NCATS] NIH Chemical Genomics Center [NCGC] U.S. Environmental Protection Agency [EPA] National Institutes of Environmental Health Sciences [NIEHS] National Toxicology Program [NTP] U.S. Food and Drug Administration [FDA] Tox21 Assay Overview: Hypoxia-inducible factor-1 (HIF-1) is the major hypoxia-regulated transcription factor that controls cellular responses to low oxygen concentration. HIF-1 is composed of two subunits: hypoxia responsive HIF-1-alpha and constitutively expressed HIF-1-beta, which is also known as aryl hydrocarbon receptor nuclear translocator. During hypoxic conditions, HIF-1-alpha heterodimerizes with HIF-1-beta and translocates into the nucleus where the HIF-1 complex binds to the hypoxia-response element (HRE) and activates expression of target genes such as VEGF (vascular endothelial growth factor). The HIF-1 pathway is essential to normal growth and development, and is involved in the pathophysiology of cancer, inflammation, and ischemia. Using a beta-lactamase reporter-gene under control of the hypoxia response element, a cell-based assay [CellSensor(TM) HRE-bla ME-180 from Life Technologies, Carlsbad, CA] was used to measure hypoxia-induced signaling. Tox21 10K library compounds were measured for their ability to induce the reporter gene activity.
Tox21 Assay Protocol Summary: HRE-bla ME-180 cells were dispensed at 2,000 cells per well in 6 uL of assay medium containing 0.5% dialyzed FBS into black wall/clear-bottom 1536-well plates using a Multidrop Combi (Thermo Scientific, Waltham, MA) dispenser. After the assay plates were incubated at 37C and 5% CO2 for 5 hrs, 23 nL of compounds dissolved in DMSO, positive controls or DMSO only was transferred to each well of the assay plate using a Pintool station (Kalypsys, San Diego, CA). The assay plates were incubated at 37C and 5% CO2 for 17 hrs. One uL of LiveBLAzerTM B/G FRET substrate (CCF4-AM) (Life Technologies) was added to each well using a Flying Reagent Dispenser (Aurora Discovery, San Diego, CA).

Q: With CC(=O)O as the compound, how does the outcome read?
A: inactive

Q: Which outcome does the source give for CCCC[n+]1ccccc1 here?
A: inactive

Q: With C1CCC(NC2CCCCC2)CC1 as the compound, how does the outcome read?
A: inactive

Q: With CCCC[n+]1ccccc1C as the compound, how does the outcome read?
A: inactive

Q: Which outcome does the source give for O=c1[nH]c(=O)n(Cl)c(=O)n1Cl here?
A: inactive

Q: For CCCCCCn1cc[n+](C)c1, which outcome is on record?
A: inactive

Q: Which outcome does the source give for OCCOc1ccccc1 here?
A: inactive

Q: For Cc1cc(Cl)ccc1N, which outcome is on record?
A: inactive

Q: Which outcome does the source give for CC[N+]1(C)CCCC1 here?
A: inactive

Q: For O=C(O)C(Cl)(Cl)Cl, which outcome is on record?
A: inactive

Q: Which outcome does the source give for CCCn1cc[n+](C)c1 here?
A: inactive

Q: With C[N+](C)(C)Cc1ccccc1 as the compound, how does the outcome read?
A: inactive

Q: Which outcome does the source give for CCNc1nc(Cl)nc(NCC)n1 here?
A: inactive

Q: Which outcome does the source give for CCn1cc[n+](C)c1C here?
A: inactive

Q: For O=C(O)c1ccccc1O, which outcome is on record?
A: inactive

Q: For O=c1nc(O)n(Cl)c(=O)n1Cl, which outcome is on record?
A: inactive

Q: Which outcome does the source give for CCCCCCCCn1cc[n+](C)c1 here?
A: inactive

Q: For CCC[N+]1(C)CCCC1, which outcome is on record?
A: inactive

Q: Which outcome does the source give for CCC[N+]1(C)CCCCC1 here?
A: inactive

Q: With CC[n+]1ccccc1 as the compound, how does the outcome read?
A: inactive

Q: For O=C(O)c1nc(Cl)ccc1Cl, which outcome is on record?
A: inactive

Q: For CCCCCCCCCCCCOS(=O)(=O)O, which outcome is on record?
A: inactive

Q: With CCOP(=S)(OCC)Oc1ccc2c(C)c(Cl)c(=O)oc2c1 as the compound, how does the outcome read?
A: inactive

Q: For CCCCn1cc[n+](C)c1, which outcome is on record?
A: inactive

Q: For CCCCCCCCCCCCCCCCn1cc[n+](C)c1, which outcome is on record?
A: inactive

Q: Which outcome does the source give for Oc1ccccc1-c1ccccc1 here?
A: inactive

Q: With Nc1ccc(-c2ccc(N)cc2)cc1 as the compound, how does the outcome read?
A: inactive

Q: For CCCCCCCCCCCC(=O)O, which outcome is on record?
A: inactive

Q: For O=C(O)COc1ccc(Cl)cc1Cl, which outcome is on record?
A: inactive

Q: Which outcome does the source give for O=C(O)CCl here?
A: inactive

Q: With CCCC[N+]1(C)CCCC1 as the compound, how does the outcome read?
A: inactive

Q: Which outcome does the source give for CCCCn1cc[n+](C)c1C here?
A: inactive

Q: With CCCC[N+]1(C)CCCCC1 as the compound, how does the outcome read?
A: inactive

Q: Which outcome does the source give for O=[N+]([O-])c1ccccc1O here?
A: inactive

Q: Which outcome does the source give for CCCCCC[n+]1ccccc1 here?
A: inactive

Q: With CCCC[n+]1ccc(C)cc1 as the compound, how does the outcome read?
A: inactive

Q: Which outcome does the source give for Cc1cc(Cl)ccc1OCC(=O)O here?
A: inactive

Q: With COCC(=O)N(c1c(C)cccc1C)C(C)C(=O)OC (stereo not given) as the compound, how does the outcome read?
A: inactive

Q: Which outcome does the source give for CCC(=O)C(CC(C)N(C)C)(c1ccccc1)c1ccccc1 (stereo not given) here?
A: inactive

Q: For CNC, which outcome is on record?
A: inactive
